# The supplement of paper PMC10681739
# Target: T1, ETS1 (UniProt P14921)
# T1 sequence: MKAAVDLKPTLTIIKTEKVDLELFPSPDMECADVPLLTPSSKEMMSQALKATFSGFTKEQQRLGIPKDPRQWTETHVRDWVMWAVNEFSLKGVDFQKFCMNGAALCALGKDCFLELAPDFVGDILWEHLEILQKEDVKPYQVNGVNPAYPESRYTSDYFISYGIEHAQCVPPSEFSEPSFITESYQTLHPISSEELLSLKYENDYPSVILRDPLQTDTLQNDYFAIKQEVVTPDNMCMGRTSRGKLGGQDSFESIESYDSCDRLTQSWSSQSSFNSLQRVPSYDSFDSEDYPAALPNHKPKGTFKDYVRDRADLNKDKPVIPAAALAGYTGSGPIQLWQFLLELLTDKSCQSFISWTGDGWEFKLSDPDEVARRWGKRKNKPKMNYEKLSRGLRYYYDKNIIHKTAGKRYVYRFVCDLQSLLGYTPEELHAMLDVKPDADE
# Assay: ETS1 binding intensity (PBM fluorescence) in presence of RUNX1, normalised to ETS1-only experiment (arbitrary fluorescence units); higher = stronger binding
# Settings: ETS1 concentration 1 nM; RUNX1 concentration 25 nM
# Description: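 Cooperative genomic-context PBM: 36-bp genomic probes with neighbouring ETS1 and RUNX1 sites, double-stranded on Agilent 4x180k arrays. Full-length recombinant human ETS1 (1 nM) was incubated alone or with RUNX1 (25 nM) and detected with anti-ETS1 antibody plus Alexa488 secondary. Value is the median fluorescence intensity over 4 replicate spots; the ETS1+RUNX1 data were normalised to the ETS1-only data using probes without RUNX1 sites. The 36-bp variable region sits on the array probe with constant linker/primer flanks that are not printed.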
row,Sequence,ETS1 binding intensity
1,GCACAGGCCGGAAGGAAAAGGGTTGTGGGGCTCATT,1180
2,GATGAAAGAGGAAGTTCTCAAACCACCTTGCCAGTG,1490
3,GTGTGAAGGAAGTGTGAGATCAAACCACAGCTGGGT,901
4,TCACTCTAACAGGATATTGTGGTTAACTATGTTGCC,17400
5,GGGGAAGAGGAAGCTGTGTCCGCGGTGCAAGGGGTT,542
6,TTTGTAAGAGGAGGAAGTGGTTTGTAAGAGGAGAAA,3260
7,AGGCCGCCTACAGGATGTTGGAAACCACAGGGCCCG,29100
8,CCATTTCCGCGCACGTCTGCAGATGCGGTAGTCGAT,463
9,CATGACGAAGGGGAAGGATGTGGTTTGAGGGCAGCA,8460
10,GGAGGGCTTCCTGCCCACCACCACCCACAGCAGCTG,676
11,CCCACCCTCGCCGGAAGCCGAGCGGTTTCTACATCA,3600
12,CCGCTGAGAACAGGATGTGGGTGTCAGGAGGTGAAG,7410
13,AGAGTCTTTTTTCCTGAGCGTTTGCGGTTTTGACTT,1690
14,AAACCAGAGAGGAAGTGGCACCACATGGCCAGACTG,2150
15,GGGCAGCATCCTGTGCCTGCTTCTCTTACCCACATC,453
16,GCGAGCACTTCCGGTGTGTGAGCCTGCGGTTGCTAC,22400
17,TGCCACCTGCTTCCTGCCTGTGTAGCCACAAGGGAC,960
18,TTCACAACACAGGATGTGCGGTATTATACGGCAAAG,11200
19,ATTTCCATTTCCGGACTCTTCTCCTGCCCGCAGGGC,3560
20,CTCGTGCGTCACTTCCGCCCCGCAGACCCGCCCACT,2940

row,Sequence,ETS1 binding intensity
1,TATTGTGTACTTCCCCTTCATGTTGTGGTTGGCTTT,619
2,AGATTAGATGCAGGATGTGGTATACAAAGGCACGTT,7140
3,AGCCACGGACTTCCGCCTACAGGTCGCCGCAGGTCC,882
4,AGAAGCTGCAGTCCCGGAAGCGGTTTTAGGGGGCCG,10100
5,CACCCTCAACTTCCTGACCCATAAACCACAAGCTAT,1810
6,ATCACAAGCAGAGGATGTGGTTAGTGTTTCGTTCCA,5580
7,ACTATTTTTAGACTTCCCCACCCCGCAGTTTCAAGG,554
8,ACGTGATGGCAGTCTTCCTGCCCACAAGTTCTGGTC,486
9,TGGCTGGGCAGGAAGGCCTGTGGCTTACGGTTCCTG,651
10,TTTAAGGGCGGAAAGGCTTTAGCCGCAAAATGGCTT,2380
11,ATGTCTTCCTGTACAGGAACTGGGTCCCAGCCGCAG,4430
12,ACCCTGAAATTACCCGGATGTGGTCCCCGCGCGCGC,8100
13,ATGGTGTAGAGAGGATGTGGGCTTTAAGGTCAGAGA,1690
14,CTCCAGGGACAACCCGGAAACCACATTGCCCAGCGT,6990
15,GCAGCTCTGGCAGGATGCGGTTAAATATGTAGCCAC,12800
16,ACCCTTCCTGGAGCATTGTCGCAGCAACCACAACAG,975
17,CTAAGCAGAGGCCGGAAGCGGTGGTTTTTAGCGGCT,20400
18,GGCTTTCCGTTCAAGGATCTTTTTGCGGTCTTTGTC,777
19,TTTTCTTTCCTAGGAAGTGGTTGCTGGGTTCTGAGG,721
20,GCCGTAGCGGAAGAGTGTTCGTGGTCATGTGACGCC,814
